Rows were chosen to be rich in hits. Some 3% of all compounds tested hit in one or more screens of this group.
S16 F2sN tox: cytotoxicity in S16 Pmp22-F2sN Schwann cells. S16 Pmp22-F2sN Schwann cells viability, CellTiter-Glo, 24 h. Potency, µM (series often up to 57.5 µM), for the others: at the highest dose activity change, negative = cytotoxicity, most hits filed as cytotoxic. 43,000 tested, 0.48% active. AID 1508642; also: nearly all actives have a fitted effect of over 65% in size
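Luminescence from CellTiter-Glo, read by CCD camera after a 15 min room-temperature incubation, served as the viability signal. Reporter Schwann cells (S16 Pmp22-F2sN) had been treated with pin-transferred compounds for 24 h at 37C.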
mTORC1 inh: inhibitors of mTORC1 signaling in Tsc2-/- p53-/- MEF cells; Tsc2-/- p53-/- MEF, phospho-rpS6 immunofluorescence/PI, 24 h; Potency, µM (series often up to 38.3 µM), for inactives: at the highest dose activity change, negative = inhibition, most hits filed as inhibitors; 44,000 tested, 0.78% active;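 also: plate controls were DMSO for no effect and rapamycin for full effect; nearly all actives have a fitted effect of over 50% in size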
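Cell-based qHTS: Tsc2-/- p53-/- MEF, 24 h cpd, 37 °C; fix/perm, anti-phospho-S6 Alexa-488 + PI; Acumen 488 nm scan; pS6/PI ratio, % positive cells; rapamycin 7.5 nM = inhibition ref; PI count = viability.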
OvCa metastasis: ovarian cancer metastasis inhibition, 3D TME model | SKOV3ip1-GFP adhesion/invasion on 3D omental model, fluorescence | Potency, µM (titrated, usually from 45.8 µM), inactives show at the highest dose activity change, negative = inhibition, most hits filed as inhibitors | 46,000 tested, 0.1% active;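 also: plate controls were DMSO wells for no effect and tomatine positive control wells for full effect; nearly all actives have a fitted effect of over 65% in size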
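Adhesion/invasion was scored as fixed GFP-labeled SKOV3ip1 cell counts (488/509 nm), normalized to DMSO and tomatine controls. Cancer cells in serum-free medium, with four compound doses (0.36-46 umol/L), sat 2 hr at RT then 16 hr at 37 C on a 48 hr fibroblast/mesothelial/ECM culture.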
p53null 39C tox: kills p53 null cells at the nonpermissive temperature; Potency, µM (doses to about 46.1 µM), for inactives: at the highest dose activity, negative = cell killing, usual class: cytotoxic; H1299 p53-null (neo) cells, 39C, ATPlite viability, 24 h; AID 904; 55,000 tested, 0.97% active;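 also: 0% = DMSO only and -100% = full killing by 100 µM tamoxifen; nearly all actives have a fitted effect of over 50% in size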
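Following overnight plating at 37C (600 cells/well), H1299-neo or H1299-p53A138V cells are dosed up to 46 uM. Incubation lasts 24 hr at 39C before ATP detection.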
p53null 32C kill: kills p53 null cells at the permissive temperature; 55,000 tested, 0.62% active; H1299-neo p53 null cells, ATP luminescence, 24 h, 32C; Potency, µM (doses to about 46.1 µM), without a hit: at the top dose activity change, negative = cytotoxicity, hits mostly cytotoxic;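 also: 0% = DMSO only and -100% = full killing by 100 µM tamoxifen; nearly all actives have a fitted effect of over 55% in size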
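AC50 values derive from Hill modelling of qHTS concentration-response data (up to 46 uM) in H1299-neo cells. Cells were treated 24 h at 32C following overnight attachment at 37C; viability was read as cellular ATP.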
PMP22 txn prim: modulators of PMP22 gene transcription in S16 Schwann cells; S16 Pmp22-F2sN Schwann cells (luciferase reporters placed in the Pmp22 gene), FLuc/NLuc coincidence luminescence, 24 h; Potency, µM (doses to about 57.5 µM), inactives show at the top dose activity change, negative = inhibition, actives largely listed as inhibitors; 43,000 tested, 2% active; active = clear falling dose curves in both reporters; inconclusive = both reporters move, but less clearly or upward; inactive = either reporter flat; the % is the NLuc reporter signal
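Schwann cells carrying the coincidence reporter were exposed to library compounds for 24 h at 37C, then lysed and read for FLuc and, after quenching, NLuc luminescence on a CCD imager.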
* = called active by the depositor; [ ] = dose if it differs, or a comment. Unless noted, calls follow the shape of the dose curve; as a rule, active = well fitted curve in the direction sought with a large enough effect; inconclusive = small, poorly fitted or top-dose-only effect, or another doubt; inactive = no such curve, though single readings can be large; an effect the other way counts as inactive or inconclusive. Unless noted, % is scaled to controls: 0 for no effect and ±100 for the full control effect; potency is read from the fitted curve at half-maximal effect.

Results for C=C[C@@H]1CN2CCC1C[C@H]2[C@H](O)c1ccnc2ccc(OC)cc12 (stereo partly specified) ?
OvCa metastasis: -12%

Results for CCCNC(=O)c1ccc2c(c1)nc1n2CCCCC1 ?
S16 F2sN tox: -3%; mTORC1 inh: -10%; OvCa metastasis: inactive; p53null 39C tox: 10µM*; p53null 32C kill: 13µM*; PMP22 txn prim: -7%

What do the screens show for `CCc1ccc(NC(=O)CSC2=Nc3ccccc3C3=NC(CCC(=O)NCc4ccccc4)C(=O)N23)cc1` (stereo unspecified)?
S16 F2sN tox: 7%; mTORC1 inh: -8%; OvCa metastasis: 8%; p53null 39C tox: 3%; p53null 32C kill: -2%; PMP22 txn prim: -24%

Results for COc1cc(NC(=O)c2cccc(F)c2)ccc1NC(=O)c1cc2ccccc2o1 ?
S16 F2sN tox: 0%; mTORC1 inh: 16µM*; OvCa metastasis: 1%; p53null 39C tox: -2%; p53null 32C kill: 0%; PMP22 txn prim: -11%

How did CCS(=O)(=O)c1ncc(Cl)c(C(=O)Nc2ccccc2)n1 do in these assays?
S16 F2sN tox: 6.3µM*; mTORC1 inh: 1.8µM*; OvCa metastasis: inconclusive; p53null 39C tox: 20µM*; p53null 32C kill: 61%; PMP22 txn prim: 2.2µM*

Results for CCOc1ccc(-c2cc(C(=O)N3CCN(c4ccc(C)cc4)C(C)C3)c3ccccc3n2)cc1 (stereo unspecified) ?
S16 F2sN tox: 0%; mTORC1 inh: -6%; OvCa metastasis: 4%; p53null 39C tox: inconclusive; p53null 32C kill: 13µM*; PMP22 txn prim: -6%

How did Cc1cccc(N2CCN(C(=O)Cn3c(C)c4cnn(-c5ccccc5)c(=O)c4c3C)CC2)c1C do in these assays?
S16 F2sN tox: inconclusive; mTORC1 inh: 5%; OvCa metastasis: inactive; p53null 39C tox: 7%; p53null 32C kill: 19%; PMP22 txn prim: 12µM*

What do the screens show for `CSc1cccc(Nc2ncc3cc(-c4c(Cl)cccc4Cl)c(=O)n(C)c3n2)c1`?
OvCa metastasis: -6%

How did Cc1cc(Nc2ccc(C(C)C)cc2)nc(-n2nc(C)cc2C)n1 do in these assays?
S16 F2sN tox: inconclusive; mTORC1 inh: -24%; OvCa metastasis: -17%; p53null 39C tox: 31%; p53null 32C kill: 7%; PMP22 txn prim: inconclusive

What do the screens show for `Cc1oc(-c2cccc(Cl)c2)nc1CN1CCCC(C(=O)NCCc2ccc(Cl)cc2)C1` (stereo unspecified)?
S16 F2sN tox: inconclusive; mTORC1 inh: 0%; OvCa metastasis: 0%; p53null 39C tox: 20µM*; p53null 32C kill: -1%; PMP22 txn prim: inconclusive

Results for CCOc1ccc(NC(=O)CSc2oc(-c3cccs3)nc2S(=O)(=O)c2ccc(Cl)cc2)cc1 ?
S16 F2sN tox: inconclusive; mTORC1 inh: -2%; OvCa metastasis: -7%; p53null 39C tox: inconclusive; p53null 32C kill: -10%; PMP22 txn prim: inconclusive

How did Cc1cccn2c(=O)cc(COc3cccc(NC(=O)c4ccccc4F)c3)nc12 do in these assays?
S16 F2sN tox: 0%; mTORC1 inh: inconclusive; OvCa metastasis: inconclusive; p53null 39C tox: 7.9µM*; p53null 32C kill: -12%; PMP22 txn prim: inconclusive

What do the screens show for `CCCn1c(=O)c2[nH]c(C34CC5CC3C[C@@H](C5)C4)nc2n(CCC)c1=O`?
OvCa metastasis: -4%

How did COC(=O)[C@]12CCC(C)(C)C[C@@H]1[C@@H]1C(=O)C=C3[C@@]4(C)C=C(C#N)C(=O)C(C)(C)[C@@H]4CC[C@@]3(C)[C@]1(C)CC2 do in these assays?
OvCa metastasis: 2.3µM*

How did O=C(Nc1ncc(SCCN2CCCC2)s1)[C@]1(c2ccc(S(=O)(=O)C3CC3)cc2)C[C@@H]1C1CCCCC1 do in these assays?
OvCa metastasis: -5%

How did CCc1ccc(OCC(=O)Nc2ccc3oc(-c4ccc(OC)cc4)nc3c2)cc1 do in these assays?
S16 F2sN tox: 17%; mTORC1 inh: 13µM*; OvCa metastasis: -2%; p53null 39C tox: -9%; p53null 32C kill: -5%; PMP22 txn prim: -10%

What do the screens show for `CCC(C(=O)NC1CCCCC1)n1c(SCc2cccc(C)c2)nc2ccncc21` (stereo unspecified)?
S16 F2sN tox: -12%; mTORC1 inh: -7%; OvCa metastasis: inactive; p53null 39C tox: 7.9µM*; p53null 32C kill: 13µM*; PMP22 txn prim: inconclusive

What do the screens show for `O=C1CC(c2ccccc2)Cc2[nH]c(=O)c(-c3nc(-c4ccc(Cl)c(Cl)c4)cs3)cc21` (stereo unspecified)?
S16 F2sN tox: inconclusive; mTORC1 inh: -2%; OvCa metastasis: -6%; p53null 39C tox: -10%; p53null 32C kill: 20%; PMP22 txn prim: -7%

Results for Cc1cccc(N=C/C(C(=O)C(F)(F)F)=C(\O)c2ccco2)c1 ?
p53null 32C kill: 6%

Results for O=C(Nc1nnc(SCC(=O)N2CCCc3ccccc32)s1)c1ccccc1 ?
p53null 32C kill: 7.9µM*

How did Cc1ccccc1OCc1ccc(-c2nc(C#N)c(NCCCN(C)C)o2)o1 do in these assays?
S16 F2sN tox: inconclusive; mTORC1 inh: 5.8µM*; OvCa metastasis: -1%; p53null 39C tox: -24%; p53null 32C kill: 9%; PMP22 txn prim: inconclusive

Results for CCn1cnc2cc(NC(=O)c3ccco3)ccc21 ?
p53null 39C tox: 13µM*; p53null 32C kill: 10µM*

What do the screens show for `CCOCCCn1c(=N)c(C(=O)NC(C)c2ccccc2)cc2c(=O)n3cc(C)ccc3nc21` (stereo unspecified)?
S16 F2sN tox: 5%; mTORC1 inh: 14%; OvCa metastasis: -1%; p53null 39C tox: 20%; p53null 32C kill: -3%; PMP22 txn prim: -23%

What do the screens show for `CCN(C(=O)C1CCN(S(=O)(=O)c2ccc3c(c2)CCCN3C(C)=O)CC1)c1cccc(C)c1`?
S16 F2sN tox: -10%; mTORC1 inh: -5%; OvCa metastasis: -23%; p53null 39C tox: 22%; p53null 32C kill: 0%; PMP22 txn prim: inconclusive

What do the screens show for `Cc1cccc(CCNC(=O)c2ccc3c(c2)nc2n3CCCCC2)c1`?
S16 F2sN tox: -3%; mTORC1 inh: 1%; OvCa metastasis: 1%; p53null 39C tox: 10µM*; p53null 32C kill: 10µM*; PMP22 txn prim: 1%

Results for CCOc1ccccc1NC(=O)Nc1ccc2nc(N3CCN(C)CC3)cc(C)c2c1 ?
S16 F2sN tox: inconclusive; mTORC1 inh: inconclusive; OvCa metastasis: inconclusive; p53null 39C tox: 18µM*; p53null 32C kill: inconclusive; PMP22 txn prim: inconclusive

Source: PubChem
